# Experimental data: PubChem BioAssay (NCATS)
# Results filed as inconclusive are left out. Entries that show only a call come without a potency. Active and inactive are the calls of the source. Unless noted, calls come from the whole dose curve.
# What was measured:
# [1] = qHTS for Inhibitors of the Functional Ribonucleoprotein Complex (vRNP) of Lassa (LASV) Arenavirus: LASV Primary Screen - GLuc reporter signal (AID 1347082; calls by dose curve; tested in HEK293 reporter line; note: nearly all actives have a fitted effect of over 60% in size; for activity change, negative = inhibition: series mostly up to about 57 µM)
# [2] = qHTS for Inhibitors of the Functional Ribonucleoprotein Complex (vRNP) of Lassa (LASV) Arenavirus: Viability assay - alamar blue signal for LASV Primary Screen (AID 1347083; calls by dose curve; tested in HEK293 reporter line; note: nearly all actives have a fitted effect of over 80% in size; for activity change, negative = reduced viability: series mostly up to about 57 µM)
# [3] = qHTS for Inhibitors of the Functional Ribonucleoprotein Complex (vRNP) of Lymphocytic Choriomeningitis Arenaviruses (LCMV): Viability assay - alamar blue signal for LCMV Primary Screen (AID 1347085; calls by dose curve; tested in HEK293 reporter line; note: nearly all actives have a fitted effect of over 80% in size; for activity change, negative = lower viability: series mostly up to about 57 µM)
# [4] = target: Nucleoprotein (Lymphocytic choriomeningitis virus (strain Armstrong)) (UniProt P09992); experiment: qHTS for Inhibitors of the Functional Ribonucleoprotein Complex (vRNP) of Lymphocytic Choriomeningitis Arenaviruses (LCMV): LCMV Primary Screen - GLuc reporter signal (AID 1347086); note: nearly all actives have a fitted effect of over 70% in size; for activity change, negative = inhibition: series mostly up to about 57 µM
# Chain of Nucleoprotein (Lymphocytic choriomeningitis virus (strain Armstrong)) (P09992 whole entry, looked up): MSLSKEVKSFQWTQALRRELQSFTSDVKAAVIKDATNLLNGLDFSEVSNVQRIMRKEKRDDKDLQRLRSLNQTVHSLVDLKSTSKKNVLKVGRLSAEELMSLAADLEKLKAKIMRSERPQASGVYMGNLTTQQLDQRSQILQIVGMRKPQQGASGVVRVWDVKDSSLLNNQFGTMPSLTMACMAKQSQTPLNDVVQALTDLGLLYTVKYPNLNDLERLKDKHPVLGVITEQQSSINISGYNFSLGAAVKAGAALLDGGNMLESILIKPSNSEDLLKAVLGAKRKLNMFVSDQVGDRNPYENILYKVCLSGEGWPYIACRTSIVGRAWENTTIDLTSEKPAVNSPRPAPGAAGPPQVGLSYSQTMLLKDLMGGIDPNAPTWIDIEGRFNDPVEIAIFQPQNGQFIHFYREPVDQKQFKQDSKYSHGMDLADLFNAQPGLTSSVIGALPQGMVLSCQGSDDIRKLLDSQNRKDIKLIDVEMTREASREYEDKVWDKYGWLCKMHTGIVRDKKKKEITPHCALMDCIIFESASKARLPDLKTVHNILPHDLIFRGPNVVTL
# Potency is the fitted concentration of half-maximal effect.
smiles,measurement,setting,value
COc1cc2nc(-c3cc(F)ccc3O)nc(N[C@@H]3CNC[C@@H]3C(C)(C)O)c2cc1OC,Potency,[1],1.37 µM (active)
same,Potency,[2],1.09 µM (active)
same,Potency,[3],8.63 µM (active)
COc1cc2c(c(OC)c1OC)-c1c(cc3c(c1OC)OCO3)C1OC2[C@@H](C)[C@H]1C (stereo partly specified),Potency,[1],inactive
same,Potency,[2],inactive
same,Potency,[3],inactive
same,Potency,[4],inactive
Clc1cccc(-c2nnnn2Cc2cccnc2)c1Cl,Potency,[1],inactive
same,Potency,[2],inactive
same,Potency,[3],inactive
same,Potency,[4],inactive
COc1c(Br)cc(Br)cc1C(=O)O,Potency,[1],inactive
same,Potency,[2],inactive
same,Potency,[3],inactive
same,Potency,[4],inactive
CC(C)=CCC[C@](C)(O)C1CC[C@]2(C)C1[C@H](O)CC1[C@@]3(C)CC[C@H](O[C@@H]4O[C@H](CO)[C@@H](O)[C@H](O)[C@H]4O[C@@H]4O[C@H](CO)[C@@H](O)[C@H](O)[C@H]4O)C(C)(C)C3CC[C@]12C (stereo partly specified),Potency,[1],inactive
same,Potency,[2],inactive
same,Potency,[3],inactive
same,Potency,[4],inactive
CC(C)=CCOc1c2ccoc2c(OCC=C(C)C)c2oc(=O)ccc12,Potency,[1],inactive
same,Potency,[2],inactive
same,Potency,[3],inactive
same,Potency,[4],inactive
COc1c2c(nc3occc13)C(CC=C(C)C)(OC)C(=O)C=C2 (stereo unspecified),Potency,[1],inactive
same,Potency,[2],inactive
same,Potency,[3],inactive
same,Potency,[4],inactive
Nc1nc2c(ncn2[C@@H]2O[C@H](COP(=O)(O)OP(=O)(O)O)[C@@H](O)[C@H]2O)c(=O)[nH]1,Potency,[1],inactive
same,Potency,[2],inactive
same,Potency,[3],inactive
same,Potency,[4],inactive
C=C(C)C(COc1c2occc2cc2ccc(=O)oc12)OC(C)(C)C(O)COc1c2occc2cc2ccc(=O)oc12 (stereo unspecified),Potency,[1],inactive
same,Potency,[2],inactive
same,Potency,[3],inactive
same,Potency,[4],inactive
CCCCC#Cc1nc(NC)c2ncn([C@@H]3O[C@H](CO)[C@@H](O)[C@H]3O)c2n1,Potency,[1],inactive
same,Potency,[2],inactive
same,Potency,[3],inactive
same,Potency,[4],inactive
COc1ccc([C@@H]2[C@@H](O)[C@H](O)[C@@H](C)N2C)cc1OC,Potency,[1],inactive
same,Potency,[2],inactive
same,Potency,[3],inactive
same,Potency,[4],inactive
CCc1cc(C(C)=NOCc2ccc(C3CCCCC3)c(C(F)(F)F)c2)ccc1CN1CC(C(=O)O)C1,Potency,[1],inactive
same,Potency,[2],inactive
same,Potency,[3],inactive
same,Potency,[4],inactive
O=C(O)C=Cc1ccc(Cn2ccnc2)cc1,Potency,[1],inactive
same,Potency,[2],inactive
same,Potency,[3],inactive
same,Potency,[4],inactive
COc1cc2oc(=O)c3c4c(cc5ccc(c1CCN(C)C)c2c53)OCO4,Potency,[1],inactive
same,Potency,[2],inactive
same,Potency,[3],inactive
same,Potency,[4],inactive
CC1(C)CCC[C@]2(C)[C@H]3Cc4cc(O)ccc4O[C@]3(C)CC[C@@H]12,Potency,[1],inactive
same,Potency,[2],inactive
same,Potency,[3],inactive
same,Potency,[4],inactive
CCCCCCCCC(=O)OCC,Potency,[1],inactive
same,Potency,[2],inactive
same,Potency,[3],inactive
same,Potency,[4],inactive
O=C1Nc2ccccc2C(=O)N2CCC[C@@H]12,Potency,[1],inactive
same,Potency,[2],inactive
same,Potency,[3],inactive
same,Potency,[4],inactive
COC1[C@@H](OC)C[C@H](C)[C@@H](OC)C2=CC(=O)C=C(NC(=O)/C(C)=C/C=C\[C@H](OC)[C@@H](OC(N)=O)/C(C)=C/[C@@H]1C)C2=O (stereo partly specified),"activity change, negative = inhibition",[1],1.65% [at 5.82 µM] (inactive)
same,"activity change, negative = reduced viability",[2],7.34% [at 5.82 µM] (inactive)
same,"activity change, negative = lower viability",[3],15.6% [at 5.82 µM] (inactive)
same,"activity change, negative = inhibition",[4],12.1% [at 5.82 µM] (inactive)
COc1ccc(-c2cc(=O)c3c(O)cc(OC4OC(COC5OC(C)C(O)C(O)C5O)C(O)C(O)C4O)cc3o2)cc1O (stereo unspecified),Potency,[1],inactive
same,Potency,[2],inactive
same,Potency,[3],inactive
same,Potency,[4],inactive
CC1(C)CCC[C@@](C)([C@H]2CC[C@]3(C)[C@@H]2[C@H](O)C[C@@H]2[C@@]4(C)CC[C@H](O)C(C)(C)[C@@H]4CC[C@]23C)O1,Potency,[1],inactive
same,Potency,[2],inactive
same,Potency,[3],inactive
same,Potency,[4],inactive
CC1=CCC(=C(C)C)CC1,Potency,[1],inactive
same,Potency,[2],inactive
same,Potency,[3],inactive
same,Potency,[4],inactive
CC(C)CCCC(C)CCO (stereo unspecified),Potency,[1],inactive
same,Potency,[2],inactive
same,Potency,[3],inactive
same,Potency,[4],inactive
CC1(C)C[C@H]2C3=CCC4[C@@]5(C)CC[C@H](O)[C@](C)(CO)C5CC[C@@]4(C)[C@]3(C)C[C@H]3O[C@@H]1[C@H](O)[C@]32CO (stereo partly specified),Potency,[1],inactive
same,Potency,[2],inactive
same,Potency,[3],inactive
same,Potency,[4],inactive
CCC/C=C/C/C=C/C=C/C=N/NN=O,Potency,[1],inactive
same,Potency,[2],inactive
same,Potency,[3],inactive
same,Potency,[4],inactive
C/C(=C/C=C/[C@@H](C)C(=O)O)[C@H]1CN[C@H](C(=O)O)[C@H]1CC(=O)O,Potency,[1],inactive
same,Potency,[2],inactive
same,Potency,[3],inactive
same,Potency,[4],inactive
COc1cc(C)c(C(=O)Oc2cc(C)c(C(=O)O)c(O)c2C)c(OC)c1C,Potency,[1],inactive
same,Potency,[2],inactive
same,Potency,[3],inactive
same,Potency,[4],inactive
CC1CCC(=O)O1 (stereo unspecified),Potency,[1],inactive
same,Potency,[2],inactive
same,Potency,[3],inactive
same,Potency,[4],inactive
Cc1[nH]c(C=C2C(=O)Nc3ccccc32)c(C)c1CCC(=O)O,Potency,[1],inactive
same,Potency,[2],10.9 µM (active)
same,Potency,[3],21.7 µM (active)
same,Potency,[4],34.3 µM (active)
COc1cc(O)c2c(=O)c3c(O)ccc(O)c3oc2c1,Potency,[1],inactive
same,Potency,[2],inactive
same,Potency,[3],inactive
same,Potency,[4],inactive
Cc1c(O)c2ccccc2oc1=O,Potency,[1],inactive
same,Potency,[2],inactive
same,Potency,[3],inactive
same,Potency,[4],inactive
COC(C)(C)[C@@H](O)COc1c2ccoc2cc2oc(=O)ccc12,Potency,[1],inactive
same,Potency,[2],inactive
same,Potency,[3],inactive
same,Potency,[4],inactive
COc1c2ccoc2nc2c(OC)c(OCC(OC(C)=O)C(C)(C)O)ccc12 (stereo unspecified),Potency,[1],inactive
same,Potency,[2],inactive
same,Potency,[3],inactive
same,Potency,[4],inactive
C=C1CCC2C(C)(C)[C@@H](O)CC[C@@]2(C)[C@@H]1COc1ccc2ccc(=O)oc2c1 (stereo partly specified),Potency,[1],inactive
same,Potency,[2],inactive
same,Potency,[3],inactive
same,Potency,[4],inactive
CC1C(=O)OC2C1CCC1(C)CCC(=O)C(C)C21 (stereo unspecified),Potency,[1],inactive
same,Potency,[2],inactive
same,Potency,[3],inactive
same,Potency,[4],inactive
O=C(/C=C/c1ccc(O)cc1)OC[C@H]1O[C@@H](Oc2c(-c3ccc(O)cc3)oc3cc(O)cc(O)c3c2=O)[C@H](O)[C@@H](O)[C@@H]1O,Potency,[1],inactive
same,Potency,[2],inactive
same,Potency,[3],inactive
same,Potency,[4],inactive
COc1c(C)c2c(c(O)c1CC=C(C)CCC(=O)O)C(=O)OC2,Potency,[1],6.11 µM (active)
same,Potency,[2],3.85 µM (active)
same,Potency,[3],13.7 µM (active)
same,Potency,[4],7.69 µM (active)
CCCc1ccc(OC)cc1,Potency,[1],inactive
same,Potency,[2],inactive
same,Potency,[3],inactive
same,Potency,[4],inactive
COc1ccc2c(=O)c(-c3ccc(OC)c(OC)c3)coc2c1,Potency,[1],inactive
same,Potency,[2],inactive
same,Potency,[3],inactive
same,Potency,[4],inactive
COc1c2c(nc3occc13)C(CC=C(C)C)(OC)C(OC(C)=O)CC2 (stereo unspecified),Potency,[1],inactive
same,Potency,[2],inactive
same,Potency,[3],inactive
same,Potency,[4],inactive
COc1c(OC)c(O)c2c(=O)cc(-c3c(O)cccc3O)oc2c1OC,Potency,[1],inactive
same,Potency,[2],inactive
same,Potency,[3],inactive
same,Potency,[4],inactive
C=C(C)C1Cc2cc3ccc(=O)oc3cc2O1 (stereo unspecified),Potency,[1],inactive
same,Potency,[2],inactive
same,Potency,[3],inactive
same,Potency,[4],inactive
Nc1ccn([C@@H]2O[C@H](CO)[C@@H](OP(=O)(O)O)[C@H]2O)c(=O)n1,Potency,[1],inactive
same,Potency,[2],inactive
same,Potency,[3],inactive
same,Potency,[4],inactive
CC1(C)OC2CC3C4CC(F)C5=CC(=O)C=CC5(C)C4C(O)CC3(C)[C@]2(C(=O)CO)O1 (stereo partly specified),Potency,[1],inactive
same,Potency,[2],inactive
same,Potency,[3],inactive
same,Potency,[4],inactive
O=C(NC(Cc1ccccc1)C(=O)O)c1ccccc1 (stereo unspecified),Potency,[1],inactive
same,Potency,[2],inactive
same,Potency,[3],inactive
same,Potency,[4],inactive
CC[C@H]1NC(=O)[C@@H](NC(=O)c2ncccc2O)[C@@H](C)OC(=O)[C@H](c2ccccc2)NC(=O)[C@@H]2CC(=O)CCN2C(=O)[C@H](Cc2ccccc2)N(C)C(=O)[C@@H]2CCCN2C1=O,Potency,[1],inactive
same,Potency,[2],inactive
same,Potency,[3],inactive
same,Potency,[4],inactive
COc1ccc(C(=O)OC2CC[C@@]3(C)C4CCC5[C@]6(O)C[C@H](O)[C@@]7(O)C(CN8CC(C)CCC8[C@@]7(C)O)[C@]6(O)C[C@@]53O[C@]24O)cc1OC (stereo partly specified),Potency,[1],inactive
same,Potency,[2],inactive
same,Potency,[3],inactive
same,Potency,[4],inactive
CC(C)(O)CC[C@H](OC(=O)c1ccccc1)[C@](C)(O)[C@H]1CC[C@@]2(O)C3=CC(=O)[C@@H]4C[C@@H](O)[C@H](O)C[C@]4(C)C3CC[C@]12C (stereo partly specified),Potency,[1],inactive
same,Potency,[2],inactive
same,Potency,[3],inactive
same,Potency,[4],inactive
CC(C)c1cccc(O)c1,Potency,[1],inactive
same,Potency,[2],inactive
same,Potency,[3],inactive
same,Potency,[4],inactive
C[C@@H]1CC[C@]2(C(=O)O[C@@H]3O[C@H](CO)[C@@H](O)[C@H](O)[C@H]3O)CC[C@]3(C)C(=CCC4[C@@]5(C)CC[C@H](O[C@@H]6OC[C@H](O)[C@H](O[C@@H]7O[C@H](CO)[C@@H](O)[C@H](O)[C@H]7O)[C@H]6O)C(C)(C)C5CC[C@]43C)C2[C@]1(C)O (stereo partly specified),Potency,[1],inactive
same,Potency,[2],inactive
same,Potency,[3],inactive
same,Potency,[4],inactive
CCCCCCCCCCCCCCCC(=O)NCCc1c[nH]c2ccccc12,Potency,[1],inactive
same,Potency,[2],inactive
same,Potency,[3],inactive
same,Potency,[4],inactive
COc1cc(C(=O)OC2CC3CCC2(C)C3(C)C)ccc1OC(C)=O (stereo unspecified),Potency,[1],inactive
same,Potency,[2],inactive
same,Potency,[3],inactive
same,Potency,[4],inactive
C=C/C(=C/C(=O)C[C@H](C)C[C@@H](C)CC[C@H](O)[C@H](C)C(=O)C[C@@H](O)[C@H](C)[C@@H](C)OC(=O)C[C@@H](O)C1=C(C)C(=O)OC1=O)CC,"activity change, negative = inhibition",[1],-47.1% [at 11.5 µM] (inactive)
same,"activity change, negative = reduced viability",[2],-113% [at 11.5 µM] (inactive)
same,"activity change, negative = lower viability",[3],-114% [at 11.5 µM] (inactive)
same,"activity change, negative = inhibition",[4],-83.6% [at 11.5 µM] (inactive)
COc1cc(/C=C/C(=O)OC[C@H]2O[C@H](OC3(CO)OC(CO)C(O)C3O)[C@H](O)[C@@H](O)[C@@H]2O)ccc1O (stereo partly specified),Potency,[1],inactive
same,Potency,[2],inactive
same,Potency,[3],inactive
same,Potency,[4],inactive
